# Screening data deposited in PubChem by several laboratories.
# Compounds with a hit are over-represented: about 2.2% of the library has one in this group of screens.
# LGR2 inh: inhibitors of bursicon-induced Drosophila LGR2 receptor cAMP signaling. HEK293 LGR2, CRE-luciferase, bursicon-stimulated, 4 h. inhibition, % at 9.99 µM. actives 0.35% (n = 380,000);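 active means drop in luminescence signal, shown as inhibition above about 50% in the replicate tests, limit read from the data, passing the limit was not always enough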;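 further: agonist challenge used bursicon conditioned medium at about half maximal strength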
# TROY signal inh: TROY signaling inhibition; AID 1347056; Q293 LMP1-TROYcd NF-kB luciferase reporter, 4 h; actives 0.98% (n = 360,000); inhibition, % at 10 µM;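 active means compounds whose plate-normalised and pattern-corrected inhibition of the luciferase reporter signal at the single screening dose is 50% or more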
# TWEAK Fn14 block: inhibitors of TWEAK-Fn14 interaction signaling; TWEAK-stimulated Fn14 reporter cells, luciferase luminescence, 8 h; inhibition, % at 10 µM; actives 2% (n = 360,000); AID 1159606; in the data active means inhibition above about 50%
# HSP90 refold inh: inhibitors of HSP90 luciferase refolding in rabbit reticulocyte lysate. luciferase refolding luminescence, 3 h. inhibition, % at 5.6 µM. actives 0.91% (n = 290,000);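 active means inhibition above the screen-wide mean plus 3 SD, computed separately per campaign, cut at about 16% in these data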;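 further: inhibitors lower the luminescence because luciferase stays unfolded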
# A number is an active result; n = inactive; u = inconclusive; x = no result given; ! = a repeat was not active.
SMILES,LGR2 inh,TROY signal inh,TWEAK Fn14 block,HSP90 refold inh
COc1ccc(S(=O)(=O)N/N=C\c2ccc([N+](=O)[O-])o2)c(OC)c1,n,n,n,n
Cn1c(N)c(C(C[N+](=O)[O-])c2ccccc2Cl)c(=O)n(C)c1=O (stereo not drawn),x,n,99.2,x
O=C(O)CCCCCCCCCCP(=O)(c1ccccc1)c1ccccc1,n,n,n,n
C=CCn1c(C)cc(C2=NNC(=NC(C)(C)C)SC2)c1C,n,n,83,n
COC(=O)[C@@H]1C[C@]2(OC(=O)c3ccccc3)C=CC(=O)C[C@@H]2N1C(=O)OCc1ccccc1,n,n,51.2,n
CCCNC(=O)N1C[C@@H]2[C@H](c3ccccc31)[C@H](CO)N2C(=O)c1ccncc1,n,x,x,x
O=C(c1ccccc1)C(CN1CCCCC1)c1ccccc1 (stereo not drawn),u,n,71,x
N#Cc1ccccc1NC(=O)CSc1nnc(-c2ccccc2)n1-c1ccccc1,x,n,n,n
Cc1ccc(S(=O)(=O)Nc2ccccn2)c(C)c1,n,n,n,x
COCCN1CCn2c(nc3cc([N+](=O)[O-])ccc32)C1,n,89,94,n
CCNC(=O)C[C@H]1CC[C@H]2[C@H](COc3ccc(NC(=O)c4cscn4)cc3C(=O)N2C)O1,n,x,x,x
O=[N+]([O-])c1ccc2c(c1)nc1n2CCN(CC2CCCO2)C1 (stereo not drawn),n,n,n,n
COc1ccc(NC(=O)N(C)C[C@@H]2Oc3ccc(NC(=O)Cc4cn(C)c5ccccc45)cc3CC(=O)N([C@H](C)CO)C[C@H]2C)cc1,n,x,x,x
S=c1sc2c(Cl)ncnc2n1-c1ccccc1,104,n,n,n
COc1ccc(S(=O)(=O)Nc2ccccc2C(=O)Nc2nc(-c3ccc(F)cc3)cs2)cc1OC,n,59,92,n
N#Cc1cccc(-c2ccc(C3[C@@H]4CN(C(=O)C5CC5)C[C@H]3N4)cc2)c1 (stereo partly drawn),89!,x,x,x
CC(C)(C)NCC(=Cc1ccccc1)C(=O)c1ccccc1,72,n,99,x
CN1C[C@H]2[C@@H](c3ccccc31)[C@H](CO)N2Cc1ccccc1F,n,x,x,x
O=C(Nc1ccc(N2CCCC2)c(Cl)c1)c1cccnc1,x,x,82.8,n
O=C(O)CCCNc1cc(N2CCN(C(=O)c3ccco3)CC2)c2noc3c2c1C(=O)c1ccccc1-3,n,n,n,n
O=C1c2cccc3c([N+](=O)[O-])ccc(c23)C(=O)N1Cc1cccnc1,103,64,n,n
Nc1nnnn1/N=C/C(Br)=C/c1ccccc1,x,n,75,n
O=[N+]([O-])c1ccc(Sc2cccc3cccnc23)c([N+](=O)[O-])c1,n,n,64,n
Cc1ccc(C)c(NC2=C(Cl)C(=O)OC2OC(=O)c2ccco2)c1 (stereo not drawn),n,n,59,n
Cc1nc(NCC2CCCO2)c2oc3ccccc3c2n1 (stereo not drawn),x,n,n,n
SMILES,LGR2 inh,TROY signal inh,TWEAK Fn14 block,HSP90 refold inh
O=S(=O)(Nc1nc2ccccc2nc1N1CCc2ccccc2C1)c1ccc(Br)cc1,n,n,78,17
COc1cccc(/C=C/c2ccc3cccc(O)c3n2)c1OC,n,n,82.4,n
CC(C)OCCCN1CN(S(=O)(=O)c2ccccc2)c2nc3ccccc3nc21,x,x,77,n
CC12CCC(O)CC1=CCC1C2CCC2(C)c3[nH]ncc3CC12 (stereo not drawn),n,51,n,x
C[C@@H]1CN([C@H](C)CO)C(=O)Cc2cc(NC(=O)Cc3ccccc3)ccc2O[C@H]1CN(C)Cc1ccc(Cl)c(Cl)c1,n,x,x,x
C/C(=N\NC(=O)C1(C)CC1(Br)Br)c1cccc(NC(=O)c2ccc(C)o2)c1 (stereo not drawn),n,n,56,n
COc1cc(O)c(C(=O)/C=C/c2ccccc2)c(OC)c1,n,n,74,n
COc1ccc(C(=O)/C=C/c2ccc(O)cc2)c(O)c1C/C=C(\C)CCC=C(C)C,x,n,n,x
Cc1ccc(SSc2cc(C)ccc2N)c(N)c1,n,n,58,x
O=C(CSc1nnc(-c2ccccc2)o1)c1nnc(-c2ccccc2)o1,n,n,n,n
CCOc1ccccc1N1CCN(c2ncnc3scc(-c4ccc(OC)cc4)c23)CC1,n,59,n,n
Cc1cc2nc(NCCCO)n(CC(=O)c3cc(C(C)(C)C)c(O)c(C(C)(C)C)c3)c2cc1C,n,n,61,x
COc1ccc(C(=O)Nc2nnc(Cc3ccc(OC)c(OC)c3)s2)c(OC)c1,n,n,82,n
CC(=O)N1CC2(C1)[C@H](c1ccc(-c3cccc(F)c3)cc1)[C@H](CO)N2CC1CC1,n,x,x,x
COc1cc(O)c(CC=C(C)C)c(O)c1C(=O)CCc1ccc(O)cc1,n,70.8,81.2,x
O=C1/C(=C/c2ccc([N+](=O)[O-])cc2)C=C(c2ccccc2)N1c1ccccc1,x,n,n,n
CC(C)(C)C(=O)NC(NC(=S)Nc1sc2c(c1C#N)CCCC2)C(Cl)(Cl)Cl (stereo not drawn),x,58.9,n,n
OC(CN1CCCCC1)Cn1c2ccc(Cl)cc2c2cc(Cl)ccc21 (stereo not drawn),n,n,n,n
COc1ccc(S(=O)(=O)Nc2ccc3c(c2)C(=O)N([C@H](C)CO)C[C@H](C)[C@H](CN(C)CC2CC2)OCCCC[C@@H](C)O3)cc1,n,x,x,x
COc1ccc(C(=O)Nc2ccc3c(c2)OC[C@@H](C)N(C(C)=O)C[C@@H](C)[C@@H](OC)CN(C)C3=O)cc1,n,x,x,x
O=C(NCCC1=CCCCC1)NC12CC3CC(CC(C3)C1)C2,x,63,n,n
C[C@H](O)C#Cc1ccc2c(c1)O[C@@H](CN(C)CC1CC1)[C@@H](C)CN([C@@H](C)CO)S2(=O)=O,n,x,x,x
Cc1c(C(=O)O)nn(-c2cccc(C(F)(F)F)c2)c(=O)c1C#N,n,n,n,n
COc1ccccc1Nc1ccc2nonc2c1[N+](=O)[O-],n,n,89,n
O=C(Nc1ccc2c(c1)OCCO2)NC1(C(F)(F)F)Oc2ccccc2O1,u,n,89,n
SMILES,LGR2 inh,TROY signal inh,TWEAK Fn14 block,HSP90 refold inh
Cc1ccc(NC(=O)Nc2cccnc2)cc1NC(=O)Nc1cccnc1,n,n,58,n
O=C(CCCCl)NC1=NN(c2ccccc2)C(=O)C1,n,n,n,n
N#CC(=C=[N-])c1nc2ccccc2nc1-[n+]1cccc(NC(=O)c2ccccc2)c1,n,n,75,n
CC(=O)N(C)c1ccc(NS(=O)(=O)Cc2ccccc2)cc1,x,57,n,n
Cc1cc(O)c(C(=O)/C=C/c2cccc([N+](=O)[O-])c2)c(=O)o1,x,n,n,n
O=S(=O)(c1cccs1)N1CCN(CC(O)COc2cc(Cl)ccc2Cl)CC1 (stereo not drawn),n,51.6,n,n
C[C@H](NC(=O)[C@H]1N[C@H]2c3ccc(C4=CCCC4)c(=O)n3C[C@H]2[C@@H]1CO)c1ccccc1,n,x,x,x
COc1ccccc1NS(=O)(=O)c1cccc(C(=O)OCC(=O)Nc2cc(C)on2)c1,x,n,n,n
O=C(C[C@H]1CC[C@@H]2[C@H](COC[C@@H](O)CN2C(=O)Nc2ccccc2)O1)NCc1ccncn1,n,x,x,x
CCCCN(CC)C(=S)Nc1ccc2nc(N3CCN(C)CC3)cc(C)c2c1,n,68,55,28
Cc1ccc(Cc2c(C3CCCCC3)nc3c(C)cc(Br)cn23)cc1,n,n,57,x
O=C(C[C@@H]1CC[C@H](NC(=O)CN2CCOCC2)[C@H](CO)O1)NCc1cccc(F)c1,n,x,x,x
O=C(Nc1ccccc1)N[C@@H]1CC[C@H](CCNS(=O)(=O)c2cccc(F)c2)O[C@H]1CO,n,x,x,x
